The record followed here is PubChem BioAssay (Tox21).

Each structure is given as a SMILES string. Records with an inconclusive call do not appear. Calls of active or inactive are those of the source. Calls follow the shape of the dose curve; as a rule, active = well fitted cell-killing curve with a large enough effect in the repeat runs; inconclusive = weak or mixed curves; inactive = no such curve, though single readings can be large or run the other way.
% is scaled to controls: 0 for no effect and ±100 for the full control effect.

This assay in a line: qHTS assay to identify small molecule antagonists of the androgen receptor (AR) signaling pathway - cell viability counter screen (AID 743033; also: nearly all actives have a fitted effect of over 45% in size). To be noted: AR-bla HEK293 viability, CellTiter-Glo luminescence, 16 h; series mostly up to 58.5 µM; activity change, negative = cytotoxicity: at the top concentration.
Regarding `O=C(O)[C@H](CC(=O)N1C[C@H]2CCCC[C@H]2C1)Cc1ccccc1`, the “activity change, negative = cytotoxicity” value is 6.84% (inactive).
In the case of `CC(C)(CO)[C@@H](O)C(=O)NCCCC(=O)O` it was -0.0465% (inactive).
In the case of `CCOC(=O)c1cc(-c2ccccc2)nc2ccc(C)cc12` it was 6.04% (inactive).
As for `C[C@@H]1C[C@H]2C3C[C@H](F)C4=CC(=O)C=CC4(C)[C@@]3(F)[C@@H](O)CC2(C)[C@@]1(O)C(=O)COC(=O)C(C)(C)C` (some centres undefined), the “activity change, negative = cytotoxicity” value was -1.66% (inactive).
In the case of `O=C(O)c1cc(N=Nc2ccc(O)c(C(=O)O)c2)ccc1O` it was -1.14% (inactive); in that of `COC(=O)[C@H]1[C@H]2C[C@@H]3c4[nH]c5cc(OC)ccc5c4CCN3C[C@H]2C[C@@H](OC(=O)/C=C/c2cc(OC)c(OC)c(OC)c2)[C@@H]1OC`, -19.8% [at 27 µM] (inactive); in that of `NC(=O)OC[C@@H]1[C@H](NC(=O)/C(=N\OCC(=O)O)c2csc(N)n2)C(=O)N1S(=O)(=O)O`, -17.3% (inactive).
In the case of `C[N+](C)(CCCCCC[N+](C)(C)C1c2ccccc2-c2ccccc21)C1c2ccccc2-c2ccccc21` it was 11.5% (inactive); in that of `O=C(O)c1c(Cl)c(Cl)c(Cl)c(Cl)c1-c1c2cc(I)c(=O)c(I)c-2oc2c(I)c(O)c(I)cc12`, 5.66% (inactive).
In the case of `O=C(Nc1ccc(O)cc1)c1ccccc1O` it was 6.37% (inactive); in that of `O=C(CCCCCCCCCCCCC1CCCC1)Nc1ccc(S(=O)(=O)c2ccc(NC(=O)CCCCCCCCCCCCC3CCCC3)cc2)cc1`, 0.583% (inactive); in that of `CC(C)c1nc(N(C)S(C)(=O)=O)nc(-c2ccc(F)cc2)c1/C=C/C(O)CC(O)CC(=O)O` (centres undefined), 5.42% (inactive).
As to `COc1cc(C)c(/C=C/C(C)=C/C=C/C(C)=C/C(=O)O)c(C)c1C`, the “activity change, negative = cytotoxicity” value was -25.3% (inactive).
In the case of `O=C(O)c1cc2ccccc2c(Cc2c(O)c(C(=O)O)cc3ccccc23)c1O` it was -11% (inactive).
